The full list was thinned out, with hits kept by preference.
Dicer processing: blocks human Dicer maturation of pre-miR-21 | Q9UPY3 | cat-ELCCA pre-miR-21 Dicer processing, chemiluminescence; hits give high values | z-score at 25 µM | 47,000 compounds, 6% hits; in the data active = z-score above about 3, passing the limit was not always enough;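 also: plate controls were vehicle for no effect and no enzyme for full effect; higher signal means more uncleaved substrate so more Dicer inhibition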
Starred values were filed as active, the others as inactive.

SMILES	Dicer processing
CN(C)S(=O)(=O)N(CC(=O)N1CCc2ccccc2C1)c1ccccc1	0.99
CCOC(=O)C1=C(C)Nc2nc3ccccc3n2C1/C=C/c1ccccc1 (centres undefined)	3.83*
CCSCCOC(=O)C1=C(C)NC2=C(C(=O)CCC2)C1c1cccc(Oc2ccccc2)c1 (centres undefined)	6.02*
Fc1cccc(NC(=S)NC(c2ccccc2)c2ccccc2)c1	4.9*
Cc1ccc(C(=O)OCC(=O)C(C)(C)C)cc1N1C(=O)c2c(C)nc3ccccc3c2C1=O	3.22*
Cc1cc(C)nc(SCC(=O)c2ccccc2)n1	-0.31
Cn1nccc1NS(=O)(=O)c1ccc(NS(=O)(=O)c2ccc(C(F)(F)F)cc2)cc1	-1.33
Cc1ccc(Cc2c(C)nc(N3CCCC3)[nH]c2=O)cc1	0.86
CC(C)(C)C1CCc2c(sc(NC(=O)CCC(=O)O)c2C(=O)Nc2ccccc2Cl)C1 (centres undefined)	-0.75
C/C(=N\NC1=NCCN1Cc1ccccc1)c1ccccc1	-0.14
CN(C)/C=C/C(=O)c1cc(F)cc(F)c1O	-0.18
NC(=O)c1sc(-c2ccccc2)cc1NS(=O)(=O)c1ccc(F)cc1	-0.57
COCCNC(=O)C(=O)NCCCO	-1.26
Cc1nn(C)c(NCCCN2CCOCC2)c1[N+](=O)[O-]	0
COc1cc(OC)cc(C(C)(C)OC(=O)NCC(=O)O)c1	-1.24
CCOc1ccc2nc(NC3=NCN(Cc4ccccc4)CN3)nc(C)c2c1	0.73
O=C(CSc1nc2ccccc2[nH]1)Nc1ncccn1	0.74
CC12CN3CC(C)(CN(C1)C3c1ccccc1Cl)C2 (centres undefined)	0.7
COc1cccc2c1OC(c1ccc(F)cc1)N1N=C(c3ccccc3O)CC21 (centres undefined)	8.55*
COc1ccc(C2CC(=O)C3=C(C2)Nc2ccccc2NC3c2ccc(N(C)C)cc2)cc1 (centres undefined)	1.61
Cc1nc2c(cnn2-c2ccccc2)c(=O)n1/N=C/c1cccs1	2.05
Cc1ccc(N2C(=O)C3ON(c4ccccc4)C(c4ccncc4)C3C2=O)cc1Cl (centres undefined)	0
Cc1c(CNC(=O)c2nn3c(c2Cl)NC(c2cccs2)CC3C(F)(F)F)cnn1C (centres undefined)	1.23
O=c1c2ccccc2cnn1-c1ccc(F)cc1	0.98
CCCN1C(=O)C2(/C(=C(/O)c3ccc(C)cc3)C(=O)C(=O)N2CCOC)c2ccccc21 (centres undefined)	1.23
SMILES	Dicer processing
CCC(C)c1ccc(NCN2C(=O)c3ccccc3C2=O)cc1 (centres undefined)	3.11*
Cc1ccc(C(=O)CC2(O)C(=O)N(Cc3ccccc3C)c3ccc(Cl)cc32)o1 (centres undefined)	1.31
Cc1cc(NC(=O)NCc2sccc2C)c(C(F)(F)F)o1	-2.79
O=C(Nc1sc2c(c1C(=O)O)CCCCC2)c1ccco1	2.7
COc1ccc(OC)c(C2Nc3ccccc3NC3=C2C(=O)CC(c2ccccc2)C3)c1 (centres undefined)	0.27
COCc1nc(-c2ccccn2)[nH]c(=O)c1CC1CC1	0.08
O=C(OCCSc1ccccn1)c1ccccc1	-0.87
CCCCCCc1c(O)nc(SCC(=O)O)[nH]c1=O	5.67*
COC(=O)c1ccc(Oc2nc(N(C)C)nc(N(C)C)n2)cc1	-0.06
Cc1cc(-c2nn(C)c(=O)c3ccccc23)cc(C)c1OC(=O)c1ccc(C(F)(F)F)cc1	-1.09
COc1ccc(C)cc1NC(c1cccnc1)c1ccc2cccnc2c1O (centres undefined)	2.26
CCOC(=O)c1cnn(-c2ccccc2)c1NC(=O)Nc1ccccc1	4.13*
O=C(c1cc2n(n1)C(C(F)(F)F)CC(c1ccc(Cl)cc1)N2)N1CCOCC1 (centres undefined)	0.29
CS(=O)(=O)N1N=C(c2ccco2)CC1c1cn(-c2ccccc2)nc1-c1cccs1 (centres undefined)	-0.92
O=C(NC1CCN(Cc2ccccc2)CC1)c1ccc(-n2cccn2)cc1	-0.52
Fc1cc(Br)cc(F)c1NC(=S)Nc1cccc(Cl)c1	2.42
CSc1nnc(-c2ccc(C)cc2)o1	0.94
NC(=O)NS(=O)(=O)c1ccc(N)cc1	1.03
COc1ccc(NC(=O)Nc2c(SC)nsc2SC)cc1	4.05*
O=C(Nc1cccc(C(F)(F)F)c1)c1cncc(C#Cc2ccccc2)c1	-2.38
COC(=O)Nc1ccc(S(=O)(=O)N2CCC(C(=O)Nc3ccc4c(c3)OCO4)CC2)cc1	0.22
O=C(NC1CCCCC1)n1c(=S)oc2cc(Cl)ccc21	1.98
O=C(Nc1cccc(Cl)c1)N1CCc2ccccc2C1	5.96*
COc1ccc(-c2nnc3c4ccccc4c(C)nn23)cc1S(=O)(=O)NC1CCCCC1	2.52
O=C(Oc1c(-c2ccccc2)c(=O)n2c3c(cccc13)CC2)c1ccccc1	-2.04
SMILES	Dicer processing
Cc1onc(-c2ccccc2)c1-c1csc(Nc2ccc(Cl)cc2)n1	1
COc1cc(CNc2nc3c(C)cc(C)cc3s2)ccc1O	3.13*
O=C(O)C1C2CCCC(CC2)C1C(=O)O (centres undefined)	-0.07
Cc1nn(-c2ccccc2)cc1C=C1C(=O)N(C)C(=O)N(C)C1=O	-1.36
Cc1ccc(-c2nc(-n3c(C)ccc3C)sc2C)cc1Cl	-3.53
Cn1c(=O)c2c(-c3ccc(F)cc3)cc(-c3cccc(F)c3)nc2n(C)c1=O	2.23
Cn1cc(/C(N)=N/O)c(=O)n(Cc2ccccc2)c1=O	7.02*
COc1cccc2c1OC(C(C)C)N1N=C(c3ccccc3O)CC21 (centres undefined)	0.12
Cc1ccc(S(=O)(=O)Nc2ccc(C)cc2NS(=O)(=O)c2ccc(F)cc2)cc1	4.56*
COc1ccc(NC(=O)c2cnn3c2NC(c2cccs2)CC3C(F)(F)F)cc1OC (centres undefined)	1.39
CCCCN1C(=O)C(=O)c2ccccc21	-1.1
COC(=O)c1ccccc1Sc1nc2ccc(Cl)cc2s1	0.17
Cc1c(C)c(C)c(S(=O)(=O)NNc2c(Cl)cccc2Cl)c(C)c1C	-0.1
Nc1nc(Nc2cccc(F)c2)sc1C(=O)c1ccc(F)cc1	3.22
NS(=O)(=O)c1ccc(Sc2ccccc2)s1	0.44
CCOc1cc(C2c3c(oc4ccccc4c3=O)C(=O)N2c2ccc(C)cn2)ccc1O (centres undefined)	4.74*
COc1ccc(C)cc1NC(c1ccccn1)c1ccc2cccnc2c1O (centres undefined)	-0.11
CC(C)(C)c1ccc(-c2nc(NCCN3CCOCC3)c3ccccc3n2)cc1	-1.53
Cc1ccc(C2Nn3c(C)nnc3SC2C(=O)NCc2ccco2)cc1 (centres undefined)	-0.3
Nc1nc2ccc(-c3nc4ccccc4o3)cc2s1	1.84
Cc1cccc(Cl)c1NC(=S)Nc1cccc(C(F)(F)F)c1	-1.9
O=C1C=C(NC2Cc3ccccc3C2)CC(c2ccccc2)C1 (centres undefined)	-0.9
O=C1C2C(c3ccc(Cl)cc3)OC3(C(=O)c4ccccc4C3=O)C2C(=O)N1c1ccc(F)cc1F (centres undefined)	6.12*
C#CCC1(c2ccccc2)C(=O)c2ccccc2C1=O	0.75
Cc1nn(C(=O)CNS(=O)(=O)c2ccc(Cl)cc2)c(C)c1Sc1ccc(Cl)cc1	1.66
SMILES	Dicer processing
CC(=O)c1c(C)nc(-c2ccc(Cl)cc2)nc1SCc1ccccc1	-1.2
O=C1ON(c2ccccc2)C(c2ccc3c(c2)OCO3)N1c1ccccc1 (centres undefined)	3.21*
O=C1CC(CSc2nnnn2-c2ccccc2)=NN1c1nc2ccccc2[nH]1	-2.33
CC1=C(C(=O)OCC2CCCO2)C(c2ccccc2OCc2ccccc2)C2=C(CCCC2=O)N1 (centres undefined)	3.57*
Clc1ccccc1/C=N/Nc1nc(-c2ccccc2)cs1	0.16
CCc1ccc(Cc2cn3cc(-c4ccccc4)nc3s2)cc1	-0.59
Cc1ccc(C)c(C(=O)CC2(O)C(=O)Nc3ccc(C)cc32)c1 (centres undefined)	0.87
